The source of these data is ChEMBL document CHEMBL3988442, “University of Dundee, Small-Polar-MMV Screening Library” (2021).

This assay addresses AMP-activated protein kinase, AMPK (Homo sapiens) (UniProt P54646+O43741+P54619+Q9UGJ0+Q9Y478+Q13131+Q9UGI9). Kind of assay: AMP-dependent Kinase enzyme assay. An in vitro enzyme assay that detects ADP turnover that is directly proportional to AMPK activity. This uses naive AMPK that is activated during the assay with MK-8722. Format: functional. The conditions noted are these: 30 µM. Further details: scale not given: direction of the effect not stated beside the values.
As to `O=C(NCC(O)c1cccc(O)c1)C1CCN(C2CCCCC2)CC1` (centres undefined), the Percent Effect is 0.496%.
Take `Cc1cc(C2CCCN(Cc3cccnc3)C2)n[nH]1` (centres undefined): the Percent Effect is -0.765%.
For the compound `COc1ccc(Cl)cc1C(C(=O)O)N1CCSCC1` (centres undefined), the Percent Effect was determined as 3.31%.
As for `Cc1nn(C(C)C)c(C)c1CN1CCN(C2CCCCC2)C(=O)C1`, the Percent Effect came to 8.49%.
`Cc1nnc(CN(C)CC(=O)NC(C)(C)c2ccc(F)cc2)n1C`: the Percent Effect came out at 6.43%.
With `COc1cc(-c2cccc3c2OC(CN)C3)ccc1O` (centres undefined), the Percent Effect is 59.7%.
With `Cc1ccc(C(=O)NC2CCCN(C)C2)c(=O)[nH]1` (centres undefined), the Percent Effect was -3.1%.
Then `FC(F)(F)c1cc(C2CCCN(Cc3cccnc3)C2)n[nH]1` (centres undefined), with 5.52%; and `CN1CC(C(=O)NCCc2ccc(F)c(Br)c2)CC1=O` (centres undefined), with 5.17%; and `CC(C(=O)NCc1ccc2c(c1)OCCO2)n1cncn1` (centres undefined), with -8.38%.
`CC(C)c1nnc2n1CCN(Cc1ccc3c(c1)OCO3)CC2`: the Percent Effect amounted to 9.68%.
Then `Cc1cc(CNCC2(O)CCOCC2)ccc1F`, with -5.64%; and `CNC(=O)NC(=O)CN(Cc1ccc(C#N)cc1)Cc1cccc(F)c1`, with -4.48%; and `CC(C(N)=O)N1CCN(c2ncc(Br)cn2)CC1` (centres undefined), with -3.12%.
Turning to `Cc1noc(C)c1C(=O)N1CCC(n2cccn2)CC1`, the Percent Effect is -9.16%.
As to `CCC(=O)Nc1cccc(OCC(=O)N(C)CCCC2CCCO2)c1` (centres undefined), the Percent Effect was found to be 11.8%.
For the compound `Cn1ncnc1NCc1ccccc1Cl`, the Percent Effect came to 1.77%.
On to `COCCCC1CCCCN1Cc1cn2cc(C)ccc2n1` (centres undefined), for which the Percent Effect amounted to 7.53%.
`CC(C)Cn1ncc(C(=O)NS(=O)(=O)C2CCCC2)c1C1CC1`: the Percent Effect is 5.57%.
As for `COc1cccc(-c2ncc(CN3CCOCC(O)C3)s2)c1` (centres undefined), the Percent Effect turned out to be 2.77%.
For the compound `CSc1nsc(NC(=O)N(C)Cc2ccc3c(c2)OCO3)n1`, the Percent Effect stood at 0.417%.
For the compound `CC1(C)Cc2nc(C(C)(C)C)ncc2C(NC(=O)CN)C1` (centres undefined), the Percent Effect was -5.88%.
As to `O=C(CC1CCCC1)NCCS(=O)(=O)N1CCN(c2ccccc2)CC1`, the Percent Effect is -7.22%.
Turning to `CC1(c2ncc(CN3CCN(c4ccccn4)CC3)cn2)CCCCO1` (centres undefined), the Percent Effect is 5.55%.
On to `Cc1cc(=O)[nH]c(-n2nc(-c3cccs3)cc2N)n1`, for which the Percent Effect was -13.8%.
On to `COC(=O)C1(NCC(=O)Nc2cc(C)ccc2OC)CCCCC1`, for which the Percent Effect is -3.05%.
Then `c1ncc(-c2cn(CCSc3cnn[nH]3)nn2)cn1`, with -3.28%; and `N[C@H]1CN(S(=O)(=O)Cc2ccccc2)C[C@@H]1C1CC1`, with -5.29%; and `COCCCNc1ncnc2c1CCN(C(=O)CC1C=CCC1)CC2` (centres undefined), with 11.8%.
Then `CCOc1ccccc1-n1c(C2CC2)n[nH]c1=O`, with 2.2%.
Regarding `Cc1ncn(CCNC(=O)Nc2ccc(F)c(Cl)c2)c(=O)c1C`, the Percent Effect worked out at 2.03%.
For `CCN(C)Cc1cccc(CNC(=O)CSCc2ccncc2)c1`, the Percent Effect is -11.3%.
Regarding `CN(C1CCCCC1)S(=O)(=O)NCC1Cc2ccccc2O1` (centres undefined), the Percent Effect is -9.03%.
Turning to `CNC(=O)c1cc(NC(=O)Nc2cnn(CC(C)C)c2)ccc1F`, the Percent Effect is -5.42%.
As to `CCCN(CCO)S(=O)(=O)c1ccc2[nH]c(=O)[nH]c2c1`, the Percent Effect is -3.64%.
As for `COc1ccc(Cl)cc1CN(C)C(=O)CN1C(=O)OC[C@@H]1C(C)C`, the Percent Effect was determined as 1.71%.
Take `CCOC(=O)c1n[nH]cc1CN1CCOC(Cc2ccc(F)cc2)C1` (centres undefined): the Percent Effect came to 1.89%.
For the compound `Cc1csc(NC(=O)NCCCN2CCC(C(N)=O)CC2)n1`, the Percent Effect is 1.03%.
In the case of `CCOc1ccc(NC(=O)NCCCN(C)S(C)(=O)=O)cc1C`, the Percent Effect is -4.23%.
